# Laboratory results taken from PubChem BioAssay (Tox21).
# Results filed as inconclusive are left out. Entries that show only a call come without a potency. The source made the active and inactive calls. Unless noted, the call rests on the fitted dose curve; in most records, active means well fitted curve in the direction sought with a large enough effect in the repeat runs; inconclusive means weak or mixed curves; inactive means no such curve, though single readings can be large; an effect the other way counts as inactive or inconclusive.
# How the values were obtained:
# [1] = qHTS assay to identify small molecule agonists of the vitamin D receptor (VDR) signaling pathway - cell viability counter screen (AID 743224); further: nearly all actives have a fitted effect of over 50% in size; further: potency means the concentration at half of the fitted maximal effect
# Outline: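 VDR-bla cell line, quantitative HTS format; 16 h compound incubation (37C, 5% CO2); ATP-based CellTiter-Glo luminescence measured in the reporter assay wells.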
# [2] = qHTS assay to identify small molecule agonists of the NFkB signaling pathway (AID 1159509; active means well fitted curve in the direction sought with a large enough effect in the signal ratio in the repeat runs, not every such curve was filed as active; the % refers to the signal ratio)
# Outline: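 ME-180 NFkB-bla, 2,000 cells/well, overnight plating; cpd pinned in DMSO, 5 h 37 C; B/G FRET substrate 1.5 h RT; ex 405, em 460/530 nm.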
# [3] = qHTS assay to identify small molecule agonists of the endoplasmic reticulum stress response signaling pathway (AID 1159516; active means well fitted activation curve with a large enough effect in the signal ratio in the repeat runs, not every such curve was filed as active; the % refers to the signal ratio)
# Outline: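 ER stress element reporter (bla) in HeLa. 1,500 cells/well, overnight attachment; 5 hr compound; 2 hr RT substrate; dual-emission fluorescence.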
# [4] = qHTS assay to identify small molecule agonists of the endoplasmic reticulum stress response signaling pathway - cell viability counter screen (AID 1159517; calls by dose curve;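 further: HeLa cells carrying an ER stress response element beta-lactamase reporter; nearly all actives have a fitted effect of over 50% in size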)
# Outline: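 CellTiter-Glo was added to wells already read for beta-lactamase FRET, and luminescence was recorded 30 min later. Cells: ESRE-bla HeLa, 1,500 per well, compound exposure 5 hr at 37 C.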
# [5] = qHTS assay to identify small molecule antagonists of the retinoid-related orphan receptor gamma (ROR-gamma) signaling pathway - cell viability counter screen (AID 1159520); further: nearly all actives have a fitted effect of over 50% in size
# Outline: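 Tet-on ROR gamma CHO cells (1,000/well) were plated 4 hr, given compounds in DMSO for 2 hr at 37 C, then induced with 1 uM final doxycycline for 16 hr. Viability was read as ATP by CellTiter-Glo luminescence after 30 min.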
# [6] = qHTS assay to identify small molecule agonists of the AP-1 signaling pathway - cell viability counter screen (AID 1159525; calls by dose curve; further: nearly all actives have a fitted effect of over 55% in size; further: potency means the concentration at half of the fitted maximal effect)
# Outline: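 ME-180 AP-1-bla, 2500 cells/well, Opti-MEM + 0.5% dialyzed FBS; overnight 37 °C; cpd 15-pt titration, 5 h 37 °C; CellTiter-Glo 30 min RT; luminescence read; normalised to TOAB and DMSO controls.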
# [7] = qHTS assay to identify small molecule agonists of the AP-1 signaling pathway (AID 1159526; calls by dose curve)
# [8] = target: Retinoic acid receptor RXR-alpha (Homo sapiens) (UniProt P19793); assay: qHTS assay to identify small molecule agonists of the RXR signaling pathway (AID 1159527; calls by dose curve; further: nearly all actives have a fitted effect of over 35% in size; further: potency means the concentration at half of the fitted maximal effect)
# Outline: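 Beta-lactamase reporter assay, agonist format. Engineered HEK 293T line, charcoal-stripped FBS at 2%, overnight (16 hr) exposure, fluorescence at 460 and 530 nm after 405 nm excitation.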
# [9] = qHTS assay to identify small molecule agonists of the RXR signaling pathway - cell viability counter screen (AID 1159529); further: nearly all actives have a fitted effect of over 50% in size; further: potency means the concentration at half of the fitted maximal effect
# Outline: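 Same-well viability check after the LiveBLAzer FRET read: CellTiter-Glo added, luminescence measured after 30 min at room temperature. Reporter HEK 293T cells had been treated with compounds for 16 hr following a 5 hr preincubation.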
# [10] = qHTS assay to identify small molecule antagonists of the retinoid acid receptor (RAR) signaling pathway - cell viability counter screen (AID 1159551); further: nearly all actives have a fitted effect of over 35% in size
# Outline: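 Following overnight attachment, C3RL4 reporter cells received DMSO-dissolved compounds and then retinol (1 uM final). Six hours later at 37 C, ATP content was measured by CellTiter-Glo luminescence.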
# [11] = qHTS assay to identify small molecule antagonists of the vitamin D receptor (VDR) signaling pathway - cell viability counter screen (AID 743225); further: nearly all actives have a fitted effect of over 50% in size; further: potency means the concentration at half of the fitted maximal effect
# Outline: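 Luminescent cell viability (CellTiter-Glo) in VDR-bla HEK 293T cells after 16 h compound exposure at 37C in the presence of 3 nM final 1-alpha,25-dihydroxy vitamin D3.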
# [12] = qHTS assay to identify small molecule antagonists of the retinoic acid receptor (RAR) signaling pathway (AID 1159552; further: nearly all actives have a fitted effect of over 50% in size; further: potency means the concentration at half of the fitted maximal effect)
# Outline: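 Readout: luciferase luminescence, 30 min post-reagent at RT. Setup: C3RL4 RARE reporter cells, compounds plus retinol 1 uM final, 6 hr incubation at 37 C and 5% CO2.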
# [13] = qHTS assay to identify small molecule agonists of the retinoic acid receptor (RAR) signaling pathway (AID 1159553); conditions: C3RL4 RARE luciferase reporter, agonist, 6 h; activation: at 73.3 µM (top of the series)
# Outline: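 Cell line C3RL4, RARE luciferase reporter. Treatment: compounds in DMSO, 6 hr, 37 C, 5% CO2, after overnight plating. Detection: luminescence, 30 min RT after reagent.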
# [14] = qHTS assay to identify small molecule antagonists of the estrogen related receptor (ERR) signaling pathway - cell viability counter screen (AID 1224818);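 further: viability measured after 17.5 h of compound exposure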
# Outline: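 Here, ERR cells are plated at 2,000 cells per well, allowed 6 h to attach, and treated with compounds in DMSO for 17.5 h at 37 C. CellTiter-Fluor is then added and fluorescence read after 30 min.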
# [15] = qHTS assay to identify small molecule antagonists of the estrogen related receptor signaling pathway with the pleiotropic PPARgamma coactivator (PGC) cell viability counter screen (AID 1224822;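 further: viability read after 17.5 h compound exposure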)
# Outline: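 qHTS format, DMSO compound stocks pin-transferred onto PGC/ERR cells 6 h after plating; 17.5 h exposure at 37 C, then CellTiter-Fluor fluorescence.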
# [16] = target: Nuclear receptor ROR-gamma (Homo sapiens) (UniProt P51449); assay: qHTS assay to identify small molecule antagonists of the retinoid-related orphan receptor gamma (ROR-gamma) signaling pathway (AID 1159521; further: nearly all actives have a fitted effect of over 50% in size; further: potency means the concentration at half of the fitted maximal effect)
# Outline: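 CHO cells expressing RORγ under a TET-on promoter, luciferase under RORE control. Dox 1 uM final, 16 h; compounds added 2 h prior. Luminescence decrease measured.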
# [17] = qHTS assay to identify small molecule antagonists of the estrogen related receptor (ERR) signaling pathway (AID 1224819)
# Outline: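 LOPAC library screened for antagonism as reduced One-Glo luminescence in ERR reporter cells (2,000/well). Compounds were added after 6 h pre-incubation and left 18 h at 37C; reading followed a 30 min room-temperature reagent step.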
# [18] = tested on: estrogen-related receptor alpha (ERRalpha) with PGC-1alpha coactivator, human; assay: qHTS assay to identify small molecule antagonists of the estrogen related receptor signaling pathway with the pleiotropic PPARgamma coactivator (PGC) (AID 1224821; calls by dose curve)
# Outline: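 Luminescent read-out (One-Glo, 30 min at room temperature) following 18 h treatment of PGC/ERR cells at 37 C with compounds delivered in DMSO. Cells had settled 6 h at 37 C/5% CO2 before dosing.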
# Sequence of Retinoic acid receptor RXR-alpha (Homo sapiens) (P19793 whole entry, looked up): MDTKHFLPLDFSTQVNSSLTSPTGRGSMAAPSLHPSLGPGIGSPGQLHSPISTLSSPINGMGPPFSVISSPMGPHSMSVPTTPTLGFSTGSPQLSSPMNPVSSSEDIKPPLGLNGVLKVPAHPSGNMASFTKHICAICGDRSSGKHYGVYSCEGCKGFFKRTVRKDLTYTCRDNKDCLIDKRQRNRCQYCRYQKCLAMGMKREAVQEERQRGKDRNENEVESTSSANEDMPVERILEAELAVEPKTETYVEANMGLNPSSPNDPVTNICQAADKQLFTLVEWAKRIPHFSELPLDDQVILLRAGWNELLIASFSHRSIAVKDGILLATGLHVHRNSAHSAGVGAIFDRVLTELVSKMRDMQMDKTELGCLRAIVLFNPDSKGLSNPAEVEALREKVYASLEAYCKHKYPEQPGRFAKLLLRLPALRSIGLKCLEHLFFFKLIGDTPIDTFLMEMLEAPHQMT
Structure (SMILES),Potency [1],Potency [2],Potency [3],Potency [4],Potency [5],Potency [6],Potency [7],Potency [8],Potency [9],Potency [10],Potency [11],Potency [12],Potency [13],outcome [14],outcome [15],Potency [16],outcome [17],outcome [18]
CCC=CC#N,inactive,inactive,inactive,inactive,inactive,inactive,inactive,inactive,inactive,inactive,–,–,–,–,–,–,–,–
CC(C)=CCC/C(C)=C/CC/C(C)=C/CCC(=O)OC/C=C(\C)CCC=C(C)C,inactive,inactive,inactive,inactive,inactive,inactive,inactive,inactive,inactive,inactive,inactive,inactive,inactive,–,–,–,–,–
Nc1nc2ccc([N+](=O)[O-])cc2s1,inactive,inactive,inactive,inactive,inactive,–,–,–,–,–,–,inactive,inactive,inactive,inactive,–,–,–
C=C1C[C@@]23CC[C@H]4[C@@](C)(CCC[C@@]4(C)C(=O)O[C@@H]4O[C@H](CO)[C@@H](O)[C@H](O)[C@H]4O)[C@@H]2CC[C@]1(O[C@@H]1O[C@H](CO)[C@@H](O)[C@H](O[C@@H]2O[C@H](CO)[C@@H](O)[C@H](O)[C@H]2O)[C@H]1O[C@@H]1O[C@H](CO)[C@@H](O)[C@H](O)[C@H]1O)C3,inactive,inactive,inactive,inactive,inactive,inactive,inactive,inactive,inactive,inactive,–,inactive,–,–,–,–,–,–
CC(=O)c1cc2ccccc2s1,inactive,inactive,inactive,inactive,inactive,–,inactive,inactive,inactive,inactive,inactive,inactive,inactive,–,–,inactive,–,–
CCCCOc1ccc(OCCCN2CCOCC2)cc1,inactive,inactive,inactive,inactive,inactive,inactive,inactive,inactive,inactive,inactive,inactive,inactive,–,–,–,–,–,–
COc1ccccc1NC(=O)c1cc2ccccc2cc1O,21.9 µM (active),inactive,inactive,inactive,–,inactive,inactive,–,inactive,inactive,38.9 µM (active),inactive,–,–,–,30.6 µM (active),–,–
c1ccc2c(c1)CCc1ccccc1N2,inactive,inactive,inactive,inactive,inactive,inactive,–,inactive,–,inactive,inactive,inactive,inactive,–,–,–,–,–
NC1[C@H]2CN(c3nc4c(cc3F)c(=O)c(C(=O)O)cn4-c3ccc(F)cc3F)C[C@@H]12 (stereo partly specified),–,inactive,inactive,inactive,inactive,–,inactive,19 µM (active),inactive,inactive,–,–,–,inactive,inactive,inactive,inactive,inactive
O=C=Nc1cccc(C(F)(F)F)c1,–,inactive,inactive,inactive,inactive,inactive,inactive,inactive,–,inactive,–,–,–,–,–,–,–,–
COc1ccccc1N1CCN(CC(O)COc2cccc3ccccc23)CC1 (stereo unspecified),inactive,inactive,inactive,inactive,inactive,23.9 µM (active),–,–,12 µM (active),inactive,inactive,26.6 µM (active),inactive,inactive,inactive,–,–,–
Brc1cc(Br)c(Oc2cc(Br)c(Br)cc2Br)cc1Br,23.9 µM (active),inactive,inactive,inactive,inactive,–,–,–,–,inactive,inactive,–,–,–,–,inactive,–,–
O=C(CCCN1CC=C(n2c(=O)[nH]c3ccccc32)CC1)c1ccc(F)cc1,inactive,inactive,inactive,inactive,inactive,inactive,inactive,–,–,inactive,inactive,inactive,inactive,–,–,–,–,–
FC(F)(F)c1ccccc1Cl,inactive,inactive,inactive,inactive,inactive,inactive,inactive,inactive,inactive,inactive,inactive,inactive,inactive,–,–,–,–,–
Cc1cc2c(OCC(CNC(C)(C)C)OC(=O)c3ccccc3)cccc2[nH]1 (stereo unspecified),inactive,inactive,inactive,inactive,inactive,inactive,inactive,inactive,inactive,inactive,inactive,–,inactive,–,–,–,–,–
CC1=C(CC=O)C(C)(C)CCC1,inactive,inactive,inactive,inactive,inactive,inactive,inactive,inactive,inactive,inactive,inactive,–,–,–,–,–,–,–
O=C1Cc2ccccc2N1c1c(Cl)cccc1Cl,inactive,inactive,inactive,inactive,inactive,–,–,–,–,inactive,–,inactive,–,–,–,–,–,–
